FUS yeast rescue = rescues growth of FUS-expressing yeast. S. cerevisiae FUS-expressing, growth rescue, OD600, 24 h. Potency, µM (series often up to 76.6 µM), most hits filed as activators. 390,000 compounds, 0.24% hits;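 further: plate controls were DMSO vehicle for no effect and reference control for full effect; nearly all actives have a fitted effect of over 55% in size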
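Quantitative HTS measuring growth restoration of FUS-toxic yeast. Galactose-induced cells (OD 0.005) were exposed 24hr at 30C to compounds at several concentrations, then absorbance at 600 nm was recorded.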
TDP-43 yeast inh = inhibitors of TDP-43 toxicity in yeast; 410,000 compounds, 1.8% hits; TDP-43 expressing yeast growth rescue, BacTiter-Glo, 24 h; Potency, µM (highest dose often 46.1 µM), without a hit: at the top dose growth rescue (activation), actives largely listed as activators; further: % of control where 0% means no effect; nearly all actives have a fitted effect of over 50% in size
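Galactose-induced TDP-43 yeast, OD600=0.02, compound pinned; 24 hr, 30 deg C; BacTiter-Glo luminescence for growth. Inhibitors of TDP-43 toxicity read as activators.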
aSyn yeast inh = alpha-synuclein toxicity inhibition in yeast | Yeast expressing alpha-synuclein, growth rescue, BacTiter-Glo, 24 h | Potency, µM (highest dose often 46.1 µM), without a hit: at the top dose growth rescue (activation), hits mostly activators | 370,000 compounds, 0.14% hits | AID 652106; further: % of control where 0% means no effect; nearly all actives have a fitted effect of over 65% in size
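Readout is rescue of growth in alpha-synuclein-expressing yeast, so inhibitors of toxicity appear as activators. Growth after 24 hr at 30 deg C in galactose medium is quantified by luminescence.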
Abeta rescue = restores growth of yeast expressing A-beta42 peptide; Potency, µM (titrated, usually from 46.1 µM), most hits filed as activators; 410,000 compounds, 0.063% hits; yeast expressing A-beta42, growth rescue, OD600, 48 h; response scale: 0% DMSO, 100% iron-clioquinol control; further: nearly all actives have a fitted effect of over 55% in size
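Yeast growth medium received pinned compounds, then yeast cells expressing toxic A-beta were added; plates incubated at 30 C for 48 hr. Growth read as absorbance at 600 nm, normalized to DMSO and equimolar FeCl3 plus clioquinol controls.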
An asterisk follows results filed as active; i = inactive; u = inconclusive; x = no result shown; ! = not active in a repeat; [ ] = dose if it differs, or a comment. An excerpt weighted towards active compounds, which were near 2.1% of everything screened. The call rests on the fitted dose curve; in most records, active means well fitted curve in the direction sought with a large enough effect; inconclusive means small, poorly fitted or top-dose-only effect, or another doubt; inactive means no such curve, though single readings can be large; an effect the other way counts as inactive or inconclusive. Potency means the concentration at half of the fitted maximal effect.

SMILES | FUS yeast rescue | TDP-43 yeast inh | aSyn yeast inh | Abeta rescue
COc1ccc(N2CCN(c3nc(-c4cccs4)nc4ccccc34)CC2)cc1 | u | 12.6µM* | -8.6% | i
Cc1ccc(Cl)cc1-n1c(CCC(=O)O)ccc1-c1cccs1 | i | 12.6µM* | x | i
CCC1CCc2c(sc(NC(=O)c3ccco3)c2C(N)=O)C1 (stereo not drawn) | i | 12.6µM* | -9.0% | i
COc1ccc(Cl)cc1NC(=S)NCCc1ccc(F)cc1 | i | 31.6µM* | -13.0% | u
COC(=O)c1nnn(-c2cccc(C)c2)c1C(=O)OC | i | -3.7% | x | i
COCCn1c(CCC(=O)O)ccc1-c1cccs1 | i | -17.6% | 10.8% | i
Cc1cc2cc(C(=O)N3CCc4c([nH]c5ccccc45)C3c3ccccn3)ccc2o1 (stereo not drawn) | u | 25.1µM* | u | i
Cc1cc(C)c2nc(NNC(=O)c3ccc(S(=O)(=O)N4CCCCC4)cc3)sc2c1 | u | 6.31µM* | -0.8% | i
CCc1ccc(CNC(=O)CN2CCSc3ccccc32)cc1 | i | 25.1µM* | 10.7% | u
Cc1nc2c3ccccc3n(Cc3ccccc3F)c2s1 | i | 0.0% | -8.7% | i
COc1cc(NC(=O)c2cc(-c3ccccc3Cl)on2)cc(OC)c1OC | i | 15.8µM* | -26.2% | i
O=c1oc2cc(O)ccc2c2c1CCCC2 | i | 12.6µM* | 14.5% | i
CCn1cc(C(=O)N2CCN(c3cccc(Cl)c3)CC2)c(=O)c2cc(S(=O)(=O)N3CCC(C)CC3)ccc21 | u | 0.4% | x | i
Cc1cccc(NC(=O)CO/N=C/c2ccc3c(c2)OCO3)c1 | x | 0.2% | 3.5% | i
CC(=O)OCc1c(-c2ccccc2)c2cc([N+](=O)[O-])ccc2n1C | i | -3.0% | 0.8% | i
C=CCN=c1scc(-c2ccc3c(c2)NC(=O)CO3)n1/N=C(\C)c1ccccn1 | i | 12.6µM* | -25.7% | i
Cc1ccc(CC(=O)N(Cc2nc(-c3ccc(C)cc3)no2)C(C)C)cc1 | i | 25.1µM* | x | i
Cc1ccc(NC(=O)CN(C)S(=O)(=O)c2cccc3nsnc23)cc1 | i | 24.1% | 0.8% | i
COc1cc(O)cc(O)c1C(=O)/C=C/c1ccccc1 | i | 11.8% | 12.2% | i
CCN(CC)C(=O)CC[C@@H]1CC[C@]2(CCCN(Cc3cccnc3)C2)O1 | i | x | x | x
CC(=O)N1CCc2nc3sc(C(=O)c4ccc(F)cc4)c(N)c3c(C(F)(F)F)c2C1 | i | 28.2µM* | x | i
C=CCN=c1scc(-c2ccc(F)cc2)n1/N=C/c1ccccn1 | i | u | -5.7% | u
Cc1ccnc2nc(C(=O)OCCOc3cccc(Br)c3)nn12 | i | 15.8µM* | -13.1% | u
Cc1c(C(=O)c2ccccc2C(=O)O)sc2ccccc12 | i | 11.2µM* | 1.4% | i
Cc1ccc(C)c(CN2C(=O)NC3(CCCCCC3)C2=O)c1 | i | 22.4µM* | 0.4% | u
SMILES | FUS yeast rescue | TDP-43 yeast inh | aSyn yeast inh | Abeta rescue
COc1ccc(-c2noc(CSc3nnc(Cc4ccccc4)n3-c3ccccc3)n2)cc1OC | u | 6.4% | x | i
CC(C)c1cccc(-c2csc(C(O)c3ccc(F)c(F)c3)n2)c1 (stereo not drawn) | i | -72.2% | -29.2% | i
CCOC(=O)c1ccc(-n2c(CCC(=O)O)ccc2-c2cccs2)cc1 | i | 26.0% | 20µM* | i
O=C(CSc1nccc(-c2cccs2)n1)Nc1cccc(Cl)c1 | i | 14.1µM* | 2.8% | i
S=C(NCCSCc1ccccc1Cl)Nc1ccccc1 | i | 12.6µM* | 16.9% | i
O=C(Cn1c(=O)n(Cc2ccc3c(c2)OCO3)c(=O)c2oc3ccccc3c21)Nc1ccccc1F | i | -2.5% | x | i
CCOC(=O)c1[nH]c(C)c(C(=O)N2CCc3c([nH]c4ccccc34)C2c2ccccn2)c1C (stereo not drawn) | i | 16.6% | 4.3% | i
O=C(Nc1nnc(C2=COCCO2)o1)c1cccc([N+](=O)[O-])c1 | i | 9.2% | -1.8% | i
O=C(NC(=S)N1CCN(c2ccc(Cl)cc2[N+](=O)[O-])CC1)c1ccco1 | i | 12.6µM* | -0.8% | i
Cc1ccc(S(=O)(=O)c2cn(Cc3ccccc3)c3cc(N4CCOCC4)c(F)cc3c2=O)cc1 | i | 23.5% | x | i
O=C(Nc1ccc(OC(F)F)cc1)c1nc(S(=O)(=O)Cc2ccccc2F)ncc1Cl | x | x | -81.6% | x
Cc1c(Cl)cccc1NC(=S)NC1CCCC1 | i | 20µM* | -5.0% | u
O=C(CSc1cccc[n+]1[O-])CSc1cccc[n+]1[O-] | i | 3.55µM* | u | u
COc1cccc(NC(=O)c2cc(-c3ccccn3)nc3ccccc23)c1 | x | 25.1µM* | -3.3% | i
COC(=O)c1sc2nc3c(cc2c1N)C(=O)CC(C)(C)C3 | i | -21.3% | 0.7% | i
N/C(=N\OC(=O)c1ccc2ccccc2c1)c1ccncc1 | i | 12.6µM* | 10.2% | i
CCOc1ccccc1NC(=O)CSc1ccccc1 | i | 14.1µM* | 2.9% | i
CCOC(=O)Cn1c(=O)oc2cc(S(=O)(=O)N3CCN(c4cccc(C)c4C)CC3)ccc21 | i | 20.0% | x | u
CCOC(=O)c1ccc(N2C(=O)C3CC=CCC3C2=O)cc1 (stereo not drawn) | i | -7.3% | 3.8% | i
CC1CCCC(C)N1CCCNC(=O)c1nn(C)c2c1CSc1ccccc1-2 (stereo not drawn) | i | 2.5% | 6.2% | i
Clc1ccc2c(ccc[n+]2CCC2CCCCC2)c1 | x | x | 0.2% | x
Cc1nnc(-c2cccc(Br)c2)c2cn(-c3ccccc3Cl)nc12 | i | 10µM* | 9.5% | i
Cc1c(C(=O)N2CCN(c3ccccc3)CC2)oc2c(F)cccc12 | i | 14.1µM* | 5.9% | i
CC1CCN(C(=O)C(C)OC(=O)CSc2ccc([N+](=O)[O-])cc2)CC1 (stereo not drawn) | i | 35.5µM* | -10.3% | i
Cc1cc(C)n2nc(SCc3cccc(F)c3)nc2n1 | i | 17.8µM* | 0.2% | i
Cn1c(SCC(=O)c2ccc3c(c2)NC(=O)CO3)nc2ccccc21 | i | -4.9%[0.397 µM] | 2.3% | i
CCOc1ccc(C(=O)N2CCN(Cc3cc(=O)n4nc(-c5ccccc5Cl)sc4n3)CC2)cc1 | i | 14.5% | x | i
COc1ccc(Cc2c(-c3ccco3)nc3ccc(Br)cn23)c(C)c1 | i | 4.47µM* | u | i
COc1ccc2c(C)cc(=O)oc2c1C | i | 10.0% | 1.7% | i
